Sampled rows, rich in hits. Any-hit rate of the full collection: about 3.3%.
Hsp90 Hop PPI = qHTS Assay for Disrupters of an Hsp90 Co-Chaperone Interaction; Potency, µM (titrated, usually from 57 µM); Hsp90 C-terminal peptide / TPR2A (Hop) interaction, human; 71,000 compounds, 0.44% hits; AlphaScreen TPR2A-His6 binding biotin-Hsp90 C-terminal peptide; active = well fitted curve in either direction with a large enough effect; inconclusive = small, poorly fitted or top-dose-only effect, or another doubt
ALOX15 inhib = qHTS Assay for Inhibitors of 15-hLO (15-human lipoxygenase). 74,000 compounds, 1.4% hits. Polyunsaturated fatty acid lipoxygenase ALOX15 (Homo sapiens), P16050. purified 15hLO-1, xylenol orange hydroperoxide absorbance. AID 887, 2007. Potency, µM (titrated, usually from 57.1 µM), hits mostly inhibitors; note: nearly all actives have a fitted effect of over 55% in size
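40 nM 15hLO-1 + cpd, 15 min RT; start w/ 50 uM AA (final), 6 min RT; stop/detect w/ 200 uM XO + 300 uM Fe(II) in 50 mM H2SO4, 30 min; A573/A405. Buffer 25 mM Hepes pH 7.5, 0.01% Triton X-100. No-enzyme wells as negative control.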
Tau fil binding = qHTS Assay for Tau Filament Binding. Microtubule-associated protein tau (Homo sapiens), P10636. recombinant tau filaments, thioflavin S fluorescence, 15 h; filaments grown with octadecylsulfate alongside compound. Potency, µM (highest dose often 57.1 µM). 71,000 compounds, 2% hits;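 note: actives lower thioflavin S fluorescence by blocking filaments or displacing dye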
Target sequence (P10636 whole entry, looked up): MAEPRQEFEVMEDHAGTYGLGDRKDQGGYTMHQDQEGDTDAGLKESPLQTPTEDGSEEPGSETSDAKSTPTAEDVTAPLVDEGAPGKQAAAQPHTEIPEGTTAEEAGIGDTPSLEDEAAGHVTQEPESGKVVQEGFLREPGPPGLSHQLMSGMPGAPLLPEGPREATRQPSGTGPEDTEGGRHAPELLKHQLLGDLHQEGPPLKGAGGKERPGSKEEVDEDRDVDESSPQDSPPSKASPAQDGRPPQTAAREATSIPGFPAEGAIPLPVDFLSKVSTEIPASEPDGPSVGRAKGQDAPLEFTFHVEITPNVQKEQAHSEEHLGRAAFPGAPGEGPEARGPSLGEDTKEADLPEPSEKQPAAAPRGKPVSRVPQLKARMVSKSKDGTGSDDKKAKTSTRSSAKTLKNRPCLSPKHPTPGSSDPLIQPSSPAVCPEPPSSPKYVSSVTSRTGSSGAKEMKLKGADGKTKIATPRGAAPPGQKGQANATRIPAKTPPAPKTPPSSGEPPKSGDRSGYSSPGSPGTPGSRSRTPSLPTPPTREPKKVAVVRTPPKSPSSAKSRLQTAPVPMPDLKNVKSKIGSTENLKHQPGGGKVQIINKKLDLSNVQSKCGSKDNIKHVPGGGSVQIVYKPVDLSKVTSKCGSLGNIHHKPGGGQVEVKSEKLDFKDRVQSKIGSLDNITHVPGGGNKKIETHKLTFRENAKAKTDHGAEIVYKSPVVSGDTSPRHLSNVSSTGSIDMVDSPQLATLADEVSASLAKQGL
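ThS-based fibril read: tau 1 uM final, inducer ODS 30 uM final, 37 C for 15 h, ex 450/em 510 nm.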
DNA Pol III inh = qHTS Assay for Inhibitors of DNA Polymerase III Holoenzyme System | reconstituted DNA polymerase III holoenzyme replication, biochemical | Potency, µM (highest dose often 57.1 µM) | 71,000 compounds, 0.25% hits | AID 603, 2007
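Reconstituted *E. coli* holoenzyme (0.35 nM Pol III, 1 nM beta, 154 nM SSB, 2 nM primase) was preincubated with compound for 15 min at RT. Synthesis on 1.4 nM ssM13Gori ran 35 min, then was stopped with PicoGreen/EDTA and read as dsDNA fluorescence.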
TsaE inh = qHTS Assay for Inhibitors of YjeE | tRNA threonylcarbamoyladenosine biosynthesis protein TsaE (Escherichia coli (strain … | purified YjeE enzyme, qHTS inhibition assay | Potency, µM | 71,000 compounds, 0.05% hits | AID 605, 2007
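Purified YjeE (10 uM) with BODIPY Texas Red-labeled ADP probe (2 uM); compounds pin-transferred, 15 min at room temperature. Binding inhibition read as decreased fluorescence polarization; ADP titration as control.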
Numbers stand for hits; n = inactive; u = inconclusive; x = no result shown; ! = repeats disagree; [ ] = dose if it differs, or a comment. Unless noted, calls come from the whole dose curve; as a rule, active = well fitted curve in the direction sought with a large enough effect; inconclusive = small, poorly fitted or top-dose-only effect, or another doubt; inactive = no such curve, though single readings can be large; an effect the other way counts as inactive or inconclusive.

SMILES | Hsp90 Hop PPI | ALOX15 inhib | Tau fil binding | DNA Pol III inh | TsaE inh
CN(C)c1ccc(N=O)cc1 | n | n | n | n | n
C[C@H](N)[C@H](O)c1ccc(O)c(O)c1 | u | 3.16µM! | n | 5.01µM | n
COc1cc2c(cc1O)C[C@H]1c3c(cc(O)c(OC)c3-2)CCN1C | n | n | 39.8µM! | n | n
CO[C@H]1[C@H](O)[C@H](O[C@@H]2[C@H](Oc3cccc4c(O)c5c(=O)oc6ccc(C)c7c(=O)oc(c34)c5c67)O[C@@H](C)[C@H](O)[C@H]2O)O[C@@H](C)[C@@H]1O | n[11 µM] | n[11.4 µM] | n[11.4 µM] | 3.16µM | n
Ic1ccccc1CN[C@@H]1C2CCN(CC2)[C@H]1C(c1ccccc1)c1ccccc1 | n | n | n | n | n
CC(=O)OCC1=C(C(=O)O)N2C(=O)[C@@H](N)[C@@H]2SC1 | n | n | n | n | n
O=S(=O)(NCCO)c1cc[c]([Sb](=[O])([OH])[OH])cc1 | n[11 µM] | n[11.4 µM] | n[11.4 µM] | n[11.4 µM] | n
N=C(N)c1c(O)n(C2CCCCC2)c(=O)n(C2CCCCC2)c1=O | n | n | 15.8µM | n | n
Nc1ccc(-c2ccc(N)c(O)c2)cc1O | u | u | 5.01µM | n | n
CC(C)Nc1ccc(Nc2ccccc2)cc1 | u | u | 15.8µM | n | 100µM
COc1ccc(C[C@@H]2NC[C@H](O)[C@H]2OC(C)=O)cc1 | n | x | u | n | n
C=CCN1CCc2cccc3c2[C@@H]1Cc1ccc(O)c(O)c1-3 | u | u | n | n | n
C[C@@]12C=CC(=O)C=C1CC[C@@H]1C2=CC[C@]2(C)[C@@H]1CC[C@H]2C(=O)CN1CCN(c2cc(N3CCCC3)nc(N3CCCC3)n2)CC1 | n | u | 6.31µM | n | u
C=C1CC[C@H](O)C/C1=C/C=C1\CCC[C@]2(C)[C@@H]([C@H](C)CCCC(C)C)CC[C@@H]12 | n | 15.8µM | u | n | n
CC(C)(C)c1cc(O)ccc1O | n[11 µM] | 20µM | n[11.4 µM] | n[11.4 µM] | n
Cc1ccc(OP(=O)(Oc2ccc(C)cc2)Oc2ccc(C)cc2)cc1 | 15.8µM | n | n | n | n
CC(=O)OCC1=C(C(=O)[O-])N2C(=O)[C@@H](NC(=O)CCC[C@@H](N)C(=O)[O-])[C@@H]2SC1.[Zn+2] | n | 25.1µM | n | u | u
C=C[C@@H]1CN2CC[C@@H]1C[C@H]2[C@H](O)c1ccnc2ccccc12 | n | x | u | n | n
CC(C)[N+](=O)[O-] | n | n | n | n | n
O=C1C2CC=CCC2C(=O)N1SC(Cl)(Cl)Cl (stereo not drawn) | n | u | n | 39.8µM! | n
C[C@@H](O)CN(CCN(C[C@@H](C)O)C[C@@H](C)O)C[C@@H](C)O.O=[N+]([O-])O.[Cu] | n[11 µM] | 3.98µM | u | n[11.4 µM] | n
C=C1C/C(=C\C)C(=O)O[C@@H]2CCN3CC=C(COC(=O)[C@]1(C)O)[C@H]23 | n | x | u | n | n
c1ccc(Nc2ccc3ccccc3c2)cc1 | n | n | n | n | n
C=C(C)[C@H]1Cc2c(ccc3c2O[C@H]2COc4cc(OC)c(OC)cc4[C@@H]2C3=O)O1 | n | n | n | n | n
CNc1ccc2oc(C[C@@H]3O[C@@]4(CC[C@H]3C)O[C@@H]([C@@H](C)C(=O)c3ccc[nH]3)[C@@H](C)C[C@H]4C)nc2c1C(=O)O | n | x | n | n | n
SMILES | Hsp90 Hop PPI | ALOX15 inhib | Tau fil binding | DNA Pol III inh | TsaE inh
Cc1cc(C)cc(OP(=O)(Oc2cc(C)cc(C)c2)Oc2cc(C)cc(C)c2)c1 | u | n | n | n | n
CC(C)CC(N(C)C)C1(c2ccc(Cl)cc2)CCC1 (stereo not drawn) | x | 20µM! | x | x | x
COC(=O)[C@@H]1C[C@@H]1[C@@H](NP(=O)(c1ccccc1)c1ccccc1)c1ccccc1 | n | x | n | n | n
CN1CCN(c2ccc([N+](=O)[O-])c3[nH]o[n+](=O)c23)CC1 | n[11 µM] | n[11.4 µM] | n[11.4 µM] | n[11.4 µM] | n
C/C=C(\C)C(=O)O[C@@H]1C(C)=C2[C@H]([C@@H]1OC(=O)CCCCCCC)[C@@](C)(OC(C)=O)C[C@@H](OC(=O)CCC)[C@@]1(O)[C@H]2OC(=O)[C@]1(C)O | n | 20µM | n | n | n
Cn1c(O)c(C=NCc2ccco2)c(=O)n(C)c1=O | n | 31.6µM | n | n | n
CC1CCCCN1CC(=O)c1ccc2cc[nH]c2c1 (stereo not drawn) | n | n | 25.1µM | n | n
